PrPC TRFRET: reduces human prion protein on the cell surface; hit rate 0.43% among 370,000; P04156; inhibition, % at 13.8 µM; cell surface PrPC, TR-FRET read-out; in the data active means inhibition above about 24%; further: 0% = median of the test wells and 100% = reference compound wells
Mtb hypoxia inh: inhibitors of hypoxia-regulated fluorescent reporter in Mycobacterium tuberculosis; fluorescence inhibition, % (test concentration not listed); M. tuberculosis hypoxia-regulated fluorescent reporter, fluorescence; hit rate 0.1% among 300,000; in the data active means fluorescence inhibition mostly above about 23%, no sharp cut-off; inactive means mostly below about 17%
BJeLR viability: kills HRASV12-expressing BJeLR cells. hit rate 0.17% among 300,000. BJeLR (HRASV12) viability, CellTiter-Glo ATP luminescence, 48 h. inhibition, % (no concentration beside the values); in the data active means inhibition above about 50%
RecA intein inh: Mtb RecA intein splicing inhibition. inhibition, % (no concentration beside the values). hit rate 0.75% among 290,000. P9WHJ3. AID 2221. cell-free RecA intein splicing, fluorescence; in the data active means inhibition above about 30%;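 further: 0% = vehicle wells and 100% = reference inhibitor control wells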
Target sequence (P9WHJ3 whole entry, looked up): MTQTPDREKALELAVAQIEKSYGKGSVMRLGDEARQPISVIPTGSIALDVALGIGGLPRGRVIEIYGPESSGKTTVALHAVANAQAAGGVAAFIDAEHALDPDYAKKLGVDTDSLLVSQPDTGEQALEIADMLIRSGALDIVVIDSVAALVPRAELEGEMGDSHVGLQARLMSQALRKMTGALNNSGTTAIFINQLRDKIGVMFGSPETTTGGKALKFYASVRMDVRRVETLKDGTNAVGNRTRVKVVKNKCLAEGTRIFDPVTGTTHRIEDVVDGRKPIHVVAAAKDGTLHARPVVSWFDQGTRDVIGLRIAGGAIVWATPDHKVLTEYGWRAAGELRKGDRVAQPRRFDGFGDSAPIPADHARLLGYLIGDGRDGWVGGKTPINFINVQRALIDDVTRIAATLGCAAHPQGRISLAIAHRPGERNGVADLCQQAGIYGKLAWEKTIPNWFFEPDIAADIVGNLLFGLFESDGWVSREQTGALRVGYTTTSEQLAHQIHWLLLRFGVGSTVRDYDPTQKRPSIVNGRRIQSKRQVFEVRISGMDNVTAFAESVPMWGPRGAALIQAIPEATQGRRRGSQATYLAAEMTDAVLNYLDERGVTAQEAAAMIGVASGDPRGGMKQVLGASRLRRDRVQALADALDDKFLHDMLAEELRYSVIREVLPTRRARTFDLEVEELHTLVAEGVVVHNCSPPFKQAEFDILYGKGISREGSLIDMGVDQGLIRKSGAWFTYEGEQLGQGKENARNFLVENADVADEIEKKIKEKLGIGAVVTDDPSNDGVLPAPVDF
PrP 5UTR inh: suppresses PrP 5' UTR mRNA reporter expression | cell-based PrP 5' UTR mRNA reporter, plate reader | inhibition, % (test concentration not listed) | hit rate 0.35% among 340,000 | AID 488862; in the data active means inhibition above about 52%; further: 0 = median of the neutral control wells
SARS 3CLpro inh: SARS-CoV 3CLpro protease inhibition. P0C6X7. recombinant SARS-CoV 3CLpro, quenched FRET peptide cleavage. inhibition, % at 6 µM. hit rate 0.14% among 290,000. AID 1706; in the data active means inhibition above about 12%
PrP 5UTR single: prion 5' UTR mRNA inhibition, cherry-pick retest; AID 504592; cell-based prion protein 5' UTR reporter, plate reader; hit rate 48% among 1,100; inhibition, % at 2.5 µM; shares compounds with PrP 5UTR inh; in the data active means inhibition above about 54%
Starred values were filed as active, the others as inactive; . = not tested or not shown; ! = not active in a repeat. Shown are actives, neighbours in structure and some others; about 1.4% of the full set was active somewhere.

SMILES	PrPC TRFRET	Mtb hypoxia inh	BJeLR viability	RecA intein inh	PrP 5UTR inh	SARS 3CLpro inh	PrP 5UTR single
O=C(NCc1ccco1)c1cccc(NC(=O)c2ccco2)c1	20	-10	11	-5	-22	-1	.
CC(Oc1ccc(F)cc1)C(O)CCN(C)C (stereo not given)	8	6	1	-3	74*	0	-12
COc1cc(NC(=O)COC(=O)CNC(=O)c2ccc(C)s2)cc(OC)c1	11	6	7	6	-6	3	.
COc1ccc(S(=O)(=O)NCC(c2cccnc2)N2CCN(c3ccc(F)cc3)CC2)cc1C (stereo not given)	0	-5	-7	3	52*	0	-2
O=C(COc1ccccc1Cl)Nc1ccc(CN2CCCCC2)cc1	-2	4	-2	-1	66*	-2	-24
NC(=O)c1cc([N+](=O)[O-])ccc1NCc1ccc(N)cc1	-19	.	.	.	74*	.	75*
CC(=O)Nc1cccc(NC(=O)CSc2ncc(-c3ccc(Cl)cc3)n2Cc2ccco2)c1	7	16	4	.	-17	2	.
COc1ccccc1/C=C/C=Nn1c(-c2ccccc2)n[nH]c1=S	.	12	.	.	.	.	.
Cc1ccc(C(=O)O/N=C(\N)c2ccccn2)c(C)c1	1	.	22	0	95*	-5	97*
O=C(O)c1cccc(COc2ccc3c(c2)CCC3)c1	-7	-7	3	2	82*	4	88*
COc1ccc(NC(=S)NCc2cccs2)cc1	-4	6	-2	0	75*	0	-12
CC(=O)N1CCCc2cc(S(=O)(=O)N3CCCC(C(=O)N4CCN(c5ccccc5)CC4)C3)ccc21 (stereo not given)	17	-6	11	0	-20	-9	.
CCOC(=O)C1(C(=O)OCC)COC(=O)C1CN1Cc2cc3ccccc3nc2C1 (stereo not given)	-13	.	.	.	.	.	.
CC(C)c1ccc2oc(-c3cc(N)ccc3O)nc2c1	4	-17	-7	-5	63*	2	33
CCN1C(=O)N[C@@H](CCc2ccccc2)[C@H](C(C)=O)[C@H]1C	-3	.	-1	-3	66*	.	-26
CC1=CC2OC3CC4OC(=O)C=CC=CC(=O)OCCC(C)C(O)C(=O)OCC2(CC1O)C4(C)C31CO1 (stereo not given)	.	.	.	.	94*	.	97*
C=C(C)C1CC=C(CN2CCN(Cc3ccccc3)CC2)CC1 (stereo not given)	-4	22	-3	3	-15	0	.
CC(=O)CSc1ccc(-c2nc3cc(C)c(C)cc3[nH]2)cn1	-4	15	7	-4	82*	3	74*
O=C1Nc2ccccc2C1=NN1CCOCC1	.	6	.	.	.	.	.
CCOC1OC(C(=O)O)=CC(C(C)(C)C)C1CCCO (stereo not given)	.	13	.	.	.	.	.
CC(C)(C)c1ccc(C(=O)Nc2ccc(CC(=O)O)cc2)o1	6	3	2	-3	72*	5	75*
CCOc1ccc(NC(=O)c2ccccn2)cc1	-21	4	13	1	62*	-2	72*
CN(NC(=O)c1cccc(Cl)c1)c1nc(-c2ccccc2)nnc1C(F)(F)F	-3	.	-3	-9	-14	-10	.
c1ccc(C(Nc2cccnc2)c2ccccc2)cc1	1	.	.	.	71*	.	-13
CC(=O)c1ccc(-c2cccs2)s1	-9	-7	0	1	69*	-3	-28
SMILES	PrPC TRFRET	Mtb hypoxia inh	BJeLR viability	RecA intein inh	PrP 5UTR inh	SARS 3CLpro inh	PrP 5UTR single
COc1ccc(C2CC(=O)C=C(c3ccc4c(c3)OCO4)C2)cc1OC (stereo not given)	.	1	.	.	.	.	.
NC(=O)NN=CCCc1ccccc1	.	3	.	.	.	.	.
Cc1ccc(C(=O)NC(=CC=Cc2ccccc2)C(=O)NCc2ccco2)cc1	.	5	.	.	.	.	.
Cc1nc(C)n(C(C)CNC(=O)c2ccco2)n1 (stereo not given)	-2	3	3	1	61*	1	4
CC(C)N1CCN(c2ccc(OCC3CO[C@](Cn4cncn4)(c4ccc(Cl)cc4Cl)O3)cc2)CC1 (stereo not given in full)	.	20	.	.	.	.	.
Cc1ccc([N+](=O)[O-])c(OCCN2C(=O)NC(C)(C)C2=O)c1	-8	4	-4	1	53*	-1	-18
CC(C)(S)[C@@H](N)C(=O)O	-2	.	.	-4	64*	2	10
CN1C(=CC(=O)c2cccnc2)Sc2ccccc21	.	2	.	.	.	.	.
CC(C)C(C(=O)N1CCN(C(=O)OC(C)(C)C)CC1)n1cc(CCO)nn1 (stereo not given)	.	19	.	.	.	.	.
CCN(CC)c1ccc2c(cc1=O)[C@@H](NC)CCc1cc(OC)c(OC)c(OC)c1-2	-6	.	56*	1	80*	5	82*
c1ccc(-c2noc(-c3ccncc3)n2)nc1	-6	9	24	0	-52	1	.
O=C(O)CCn1cc(C=C2C(=O)NC(=S)NC2=O)c(-c2ccccc2)n1	-1	0	6	-2	74*	0	0
O=C1N=C(N2CCOCC2)S/C1=C\c1cccs1	-19	.	1	1	31	2	.
Cc1noc(C)c1NC(=O)Nc1cccc2c1OC(CN(C)S(=O)(=O)c1c(C)noc1C)C(C)CN(C(C)CO)C2=O (stereo not given)	.	1	.	.	.	.	.
O=C(Cn1cnc2c(nnn2Cc2ccccc2F)c1=O)N1CCN(c2ccccc2)CC1	-1	4	-9	1	-14	0	.
C[C@@H]1O[C@@H](O[C@@H]2C=C3CCC4C(CC[C@]5(C)[C@@H](c6ccc(=O)oc6)CC[C@]45O)[C@@]3(C)CC2)[C@H](O)[C@H](O)[C@H]1O (stereo not given in full)	-6	.	.	.	94*	.	94*
CN1CC(C(=O)N[C@]2(C)O[C@@]3(O)C4CCCN4C(=O)C(Cc4ccccc4)N3C2=O)CC2c3cccc4[nH]cc(c34)CC21 (stereo not given in full)	.	-3	.	.	.	.	.
O=C(NCc1ccccn1)c1ccc(Cn2c(=S)[nH]c3ccc(Br)cc3c2=O)cc1	3	13	0	-2	71*	-5	-6
COC(=O)C(CC(C)C)NS(=O)(=O)c1ccccc1 (stereo not given)	.	22	.	.	.	.	.
CC(=NNc1ccc([N+](=O)[O-])cc1[N+](=O)[O-])C(C)C(C)C (stereo not given)	.	2	.	.	.	.	.
CCc1cc2cccc(C)c2nc1SCC(=O)NC1CCCC1	5	7	4	-3	-20	7	.
COc1cccc(N2CCN(C(=O)c3ccc(CS(=O)c4ccccc4C)o3)CC2)c1 (stereo not given)	12	.	32	-1	56*	-7	83*
CC(C)NC(=O)N(C)CC1Oc2ccc(NC(=O)CCN3CCOCC3)cc2CC(=O)N(C(C)CO)CC1C (stereo not given)	.	8	.	.	.	.	.
Cc1ccccc1CN1C2c3ccccc3CC2OCCS1(=O)=O (stereo not given)	.	12	.	.	.	.	.
CCOc1cc2[nH]c(=S)n(C3CC3)c(=O)c2cc1OCC	-7	-10	3	0	7	2	.

Source: PubChem BioAssay (several laboratories)
